This is an account of results in PMC11062922 (Nature Chemical Biology, 2023).

Common to all, as to parameters: species or system human, MV4-11 + K-562 + COLO205 + SK-N-BE2 + OVCAR-8
The test system of one test is CSK. To be noted: read-out: apparent Kd; compound concentrations:100 nM and 1000 nM (sheet 'Samples'); n = 1.
Another test concerns EPHA1. To be noted: read-out: apparent Kd, n = 1.
In the next test the test system is EPHB3. To be noted: read-out: apparent Kd; compound concentrations:100 nM and 1000 nM (sheet 'Samples'); n = 1.
The test system of a further test is CDC42BPA. The settings on record: read-out: apparent Kd, n = 1.
Another test deals with CDK9. The settings on record: read-out: apparent Kd, n = 1.
Another test concerns ICK. To be noted: read-out: apparent Kd, n = 1.
The subject of the next test is PDGFRB. To be noted: read-out: apparent Kd, compound concentrations: 100 nM and 1000 nM (sheet 'Samples'), n = 1.
The next test relates to ACVR1B. To be noted: read-out: apparent Kd; compound concentrations:100 nM and 1000 nM (sheet 'Samples'); n = 1.
For the next test, the system named is MTOR. The settings on record: read-out: apparent Kd, n = 1.
The subject of a further test is TGFBR2. The settings on record: read-out: apparent Kd, n = 1.
The next test relates to ROCK1. The settings on record: read-out: apparent Kd, n = 1.
In another test the test system is CDC42BPG. To be noted: read-out: apparent Kd, n = 1.
A further test concerns TTK. To be noted: read-out: apparent Kd, n = 1.
The subject of another test is PIK3CG. To be noted: read-out: apparent Kd, compound concentrations: 100 nM and 1000 nM (sheet 'Samples'), n = 1.
In the next test the test system is PRKG1. The settings on record: read-out: apparent Kd, n = 1.
The subject of another test is AXL. To be noted: read-out: apparent Kd; compound concentrations: 100 nM and 1000 nM (sheet 'Samples'), CATDS: 9.0934128648907098E-2; n = 1.
Setting [1] is: compound concentrations:100 nM and 1000 nM (sheet 'Samples').

Like-named read-outs stand apart in the source and are kept apart here.

As for `CS(=O)(=O)CCn1c(=O)c(Oc2ccc(F)cc2F)cc2cnc(NC3CCOCC3)nc21` [RO5027956-000], the potency estimated from few doses with CSK was 1540 nM; in the test with EPHA1 (setting [1]), 724 nM; with EPHB3 it was 2330 nM.
`COc1cc(Nc2nccc(-c3cnn4ncccc34)n2)cc(OC)c1` [GW801372X]: the potency estimated from few doses was 786 nM with CDC42BPA (compound concentrations: 100 nM and 1000 nM (sheet 'Samples'), CATDS: 2.2465917361224799E-2); 142 nM with CDK9 (compound concentrations: 100 nM and 1000 nM (sheet 'Samples'), CATDS: 4.3233319898636102E-2); 49.6 nM with ICK (compound concentrations: 100 nM and 1000 nM (sheet 'Samples'), CATDS: 7.2296176142385704E-2); 3520 nM in the test with PDGFRB (CATDS: 1.5756503418678101E-2).
As for `CNc1cc(-c2ccc3c(N)n[nH]c3c2)nc(N)n1` [GSK2224810A], the potency estimated from few doses in the test with ACVR1B was 361 nM; in the test with MTOR (setting [1]), 475 nM.
Turning to `Nc1nc(Nc2ccccc2)cc(-c2ccc3c(N)n[nH]c3c2)n1` [GSK2225749A], in the test on ACVR1B, the potency estimated from few doses was 293 nM.
In the case of `CCN(CC)Cc1ccc(Nc2nccc(-c3cnn4ncccc34)n2)cc1` [GW780056X], the potency estimated from few doses in the test with CDK9 (compound concentrations: 100 nM and 1000 nM (sheet 'Samples'), CATDS: 0.168116243338059) was 19.4 nM; in the test on ICK (compound concentrations: 100 nM and 1000 nM (sheet 'Samples'), CATDS: 2.9886591978346599E-2), 433 nM; in the test on PDGFRB (CATDS: 2.40786043408843E-2), 746 nM.
With `Cc1n[nH]c2cc(Nc3ccnc(Nc4cccc(CN5CCOCC5)c4)n3)ccc12` [GW682569X], in the test with TGFBR2 (compound concentrations: 100 nM and 1000 nM (sheet 'Samples'), CATDS: 0.113560287008428), the potency estimated from few doses was 891 nM.
Consider `c1ccc(-c2n[nH]cc2Nc2ccnc3ccccc23)nc1` [GW694077X], for which the potency estimated from few doses in the test with ROCK1 (compound concentrations: 100 nM and 1000 nM (sheet 'Samples'), CATDS: 2.4219369604879502E-2) was 1650 nM; in the test with TGFBR2 (compound concentrations: 100 nM and 1000 nM (sheet 'Samples'), CATDS: 2.8342721884761699E-2), 940 nM.
Regarding `O=C1N=C(N[C@H](CO)c2ccccc2)S/C1=C\c1ccc2ncccc2c1` [RO4554339-000], the potency estimated from few doses in the test with CDC42BPA (compound concentrations: 100 nM and 1000 nM (sheet 'Samples'), CATDS: 8.0851127030257999E-2) is 2180 nM.
Turning to `COc1cc[nH]c1/C=C1\C(=O)Nc2ccc([N+](=O)[O-])c(N3CC[C@@H](O)C3)c21` [RO0504985-000], the potency estimated from few doses with CDK9 (compound concentrations: 100 nM and 1000 nM (sheet 'Samples'), CATDS: 3.1258790077652497E-2) is 1620 nM; in the test with ICK (compound concentrations: 100 nM and 1000 nM (sheet 'Samples'), CATDS: 0.118189348894571), 47 nM; in the test on PDGFRB (CATDS: 3.1166812666601599E-2), 1640 nM; in the test with TGFBR2 (compound concentrations: 100 nM and 1000 nM (sheet 'Samples'), CATDS: 3.2384825488945002E-2), 1410 nM.
Consider `O=C1N=C(NCCc2ccccc2Cl)S/C1=C\c1ccc2ncccc2c1` [RO4498484-000], for which the potency estimated from few doses in the test on CDC42BPA (compound concentrations: 100 nM and 1000 nM (sheet 'Samples'), CATDS: 5.5434431749678797E-2) is 2450 nM.
For `Cc1occc1-c1nc(N)c(OC[C@@H](N)Cc2c[nH]c3ccccc23)cc1-c1cc2c(C)n[nH]c2cn1` [GSK1660450B], the potency estimated from few doses is 34.6 nM with CDC42BPA (setting [1]) and 65.4 nM in the test with CDC42BPG (setting [1]).
`NS(=O)(=O)c1ccc(N/C=C2\C(=O)Nc3ccc4ncsc4c32)cc1` [GW297361X]: the potency estimated from few doses is 1040 nM with CDK9 (compound concentrations: 100 nM and 1000 nM (sheet 'Samples'), CATDS: 3.67324795233104E-2); 1400 nM in the test on TTK (compound concentrations: 100 nM and 1000 nM (sheet 'Samples'), CATDS: 3.2979280004825598E-2).
On to `O=C1N=C(NCc2ccccc2Br)S/C1=C\c1ccc2ncccc2c1` [RO4506918-000], for which, in the test on CDC42BPG (compound concentrations: 100 nM and 1000 nM (sheet 'Samples'), CATDS: 7.9298685313138301E-2), the potency estimated from few doses is 1370 nM.
As for `NS(=O)(=O)c1ccc(N/N=C2\C(=O)Nc3ccc(-c4cnco4)cc32)cc1` [GW276655_KCGS], the potency estimated from few doses with ICK (setting [1]) was 1770 nM.
As to `Cl.Nc1nc(-c2ccc3c(c2)C(=Cc2cc(Br)c(O)c(Br)c2)C(=O)N3)cs1` [GW407323A], the potency estimated from few doses in the test with TTK (compound concentrations: 100 nM and 1000 nM (sheet 'Samples'), CATDS: 2.7527023575449099E-2) was 2150 nM.
Consider `CC(C)N1CC(=O)N(C)c2cnc(Nc3cccc(S(=O)(=O)CCN4CCOCC4)c3)nc21` [BI00009348], for which, in the test with PIK3CG (CATDS: 0.22323444695651501), the potency estimated from few doses is 109 nM.
With `NS(=O)(=O)c1ccc(NC=C2C(=O)Nc3ccc4ncsc4c32)cc1` [GW589933X], the potency estimated from few doses was 414 nM with CDK9 (compound concentrations: 100 nM and 1000 nM (sheet 'Samples'), CATDS: 2.7445436907685701E-2); 1050 nM in the test on ICK (compound concentrations: 100 nM and 1000 nM (sheet 'Samples'), CATDS: 1.95269690039667E-2); 826 nM in the test with PDGFRB (CATDS: 2.1122847549312301E-2); 817 nM with TTK (compound concentrations: 100 nM and 1000 nM (sheet 'Samples'), CATDS: 2.1205991954571499E-2).
Consider `NS(=O)(=O)c1cccc(-c2ccc3c(NC(=O)C4CC4)n[nH]c3c2)c1` [SB-741905], for which the potency estimated from few doses in the test with MTOR (compound concentrations: 100 nM and 1000 nM (sheet 'Samples'), CATDS: 0.166958544620607) was 626 nM.
As to `Cl.Cl.NCC(NCc1ccc(-c2ccnc3[nH]ccc23)s1)c1ccccc1.NCC(NCc1ccc(-c2ccnc3[nH]ccc23)s1)c1ccccc1` (centres unmarked) [GSK1321565A], the potency estimated from few doses with PRKG1 (setting [1]) was 1060 nM.
Take `COc1cc2ncn(-c3cc(OCc4ccccc4S(C)(=O)=O)c(C#N)s3)c2cc1OC` [GSK319347A]: in the test with AXL, the potency estimated from few doses is 1240 nM.
As for `COc1cc[nH]c1/C=C1\C(=O)Nc2ccc(F)c(C#C[C@@H](O)[C@@H](N)[C@@H](C)O)c21` [RO0283120-000], the values for the potency estimated from few doses in the test with CDK9 (setting [1]), with TGFBR2 (setting [1]) and with TTK (setting [1]) were 1130 nM, 1600 nM and 1180 nM, respectively.
As for `Cn1cc(C2=C(c3ccc(OC[C@@H](O)CO)cc3)C(=O)NC2=O)c2ccccc21` [RO3208546-000], the potency estimated from few doses in the test on MTOR (compound concentrations: 100 nM and 1000 nM (sheet 'Samples'), CATDS: 4.7243035246753197E-2) was 730 nM.
Consider `CCn1c(-c2nonc2N)nc2cncc(C(=O)N3CC[C@H](N)C3)c21.Cl` [SB-772077-B], for which the potency estimated from few doses in the test with CDC42BPA (setting [1]) is 1170 nM; in the test with PRKG1 (setting [1]) it was 95.9 nM.
Turning to `CC(C)(CO)CNC(=O)c1ccc2c(c1)/C(=N/Nc1ccc(S(N)(=O)=O)cc1)C(=O)N2` [GW301784X], the potency estimated from few doses in the test with ICK (setting [1]) was 1680 nM; in the test on TGFBR2 (setting [1]), 822 nM; in the test on TTK (setting [1]), 983 nM.
For `NS(=O)(=O)c1ccc(N/N=C2\C(=O)Nc3ccc4ncccc4c32)cc1` [GW305178X], the potency estimated from few doses with CDK9 (compound concentrations: 100 nM and 1000 nM (sheet 'Samples'), CATDS: 4.6560668202509002E-2) was 1210 nM; with TTK (compound concentrations: 100 nM and 1000 nM (sheet 'Samples'), CATDS: 4.7574405243594603E-2), 1130 nM.
Take `Cl.Cl.NCC(NC(=O)c1cc(-c2ccnc3[nH]ccc23)cs1)c1ccccc1.NCC(NC(=O)c1cc(-c2ccnc3[nH]ccc23)cs1)c1ccccc1` (centres unmarked) [GSK1229959A]: the potency estimated from few doses in the test with CDC42BPA (compound concentrations: 100 nM and 1000 nM (sheet 'Samples'), CATDS: 7.2504197887005906E-2) is 15.3 nM; in the test with CDC42BPG (compound concentrations: 100 nM and 1000 nM (sheet 'Samples'), CATDS: 9.9615433098280207E-2), 8.8 nM; in the test with CDK9 (compound concentrations: 100 nM and 1000 nM (sheet 'Samples'), CATDS: 1.9893156316103101E-2), 801 nM; with PRKG1 (compound concentrations: 100 nM and 1000 nM (sheet 'Samples'), CATDS: 9.38640843647673E-2), 9.7 nM; in the test on ROCK1 (compound concentrations: 100 nM and 1000 nM (sheet 'Samples'), CATDS: 0.109953475811368), 7.53 nM.
`Cl.Cl.NC[C@H](CC1CCCCC1)NC(=O)c1ccc(-c2ccnc3[nH]ccc23)s1.NC[C@H](CC1CCCCC1)NC(=O)c1ccc(-c2ccnc3[nH]ccc23)s1` [GSK1581428A]: the potency estimated from few doses with CDC42BPA (setting [1]) is 28.9 nM; in the test on PRKG1 (setting [1]), 41.4 nM; in the test on ROCK1 (setting [1]) it was 29.2 nM.
Consider `CCC(CC)(CC)n1cnc2c(N)ncnc21` [SKF-97620], for which the potency estimated from few doses in the test on EPHA1 (compound concentrations: 100 nM and 1000 nM (sheet 'Samples'), CATDS: 3.2414414086750797E-2) was 828 nM; in the test with MTOR (compound concentrations: 100 nM and 1000 nM (sheet 'Samples'), CATDS: 6.0851943016667201E-2) it was 220 nM; in the test on PIK3CG (CATDS: 3.56480592193908E-2) it was 658 nM; in the test with ROCK1 (compound concentrations: 100 nM and 1000 nM (sheet 'Samples'), CATDS: 2.49048423205754E-2), 1780 nM.
Consider `CCn1c(-c2nonc2N)nc2cncc(Br)c21` [SB-738004], for which the results for the potency estimated from few doses with CDC42BPA (setting [1]), in the test with CDK9 (setting [1]) and in the test on ROCK1 (setting [1]) were 2130 nM, 1120 nM and 181 nM, respectively.
For the compound `CN[C@H](C#Cc1c(F)ccc2c1/C(=C/c1[nH]ccc1OC)C(=O)N2)CO.Cl` [RO0283049-001], the potency estimated from few doses in the test with TTK (compound concentrations: 100 nM and 1000 nM (sheet 'Samples'), CATDS: 1.9624563492428401E-2) was 2080 nM.
`Cc1cc(NC(=O)c2cccc(NC(=O)/C=C/CN(C)C)c2)ccc1Nc1nccc(-c2cccnc2)n1` [JNK-IN-7]: the potency estimated from few doses with ICK (setting [1]) is 1290 nM.
